# Experimental data reported in the supplement of paper PMC11402862.
# Target: FXR LBD (GAL4 fusion) (UniProt Q96RI1)
# Assay: luciferase reporter transactivation, fold of solvent control; higher = stronger receptor activation
# Conditions: HEK293T, exposure time: 24 h
# Method: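 HEK293T cells were transiently transfected with a GAL4-DBD fused to the ligand-binding domain of a human nuclear receptor (PPARα, PPARγ, PPARδ, FXR, LXRα, PXR, RARα or CAR), the GAL4-(UAS)5-TK firefly luciferase reporter and a Renilla luciferase normalisation plasmid. Cells were exposed to compound for 24 h in 0.5% DMSO. Firefly/Renilla luciferase was expressed as fold of the solvent control (=1). Values are the mean of 2-3 biological replicates; receptor agonists were used as positive controls.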
# Sequence of FXR LBD (GAL4 fusion) (Q96RI1 whole entry, looked up, the tested form may be a part): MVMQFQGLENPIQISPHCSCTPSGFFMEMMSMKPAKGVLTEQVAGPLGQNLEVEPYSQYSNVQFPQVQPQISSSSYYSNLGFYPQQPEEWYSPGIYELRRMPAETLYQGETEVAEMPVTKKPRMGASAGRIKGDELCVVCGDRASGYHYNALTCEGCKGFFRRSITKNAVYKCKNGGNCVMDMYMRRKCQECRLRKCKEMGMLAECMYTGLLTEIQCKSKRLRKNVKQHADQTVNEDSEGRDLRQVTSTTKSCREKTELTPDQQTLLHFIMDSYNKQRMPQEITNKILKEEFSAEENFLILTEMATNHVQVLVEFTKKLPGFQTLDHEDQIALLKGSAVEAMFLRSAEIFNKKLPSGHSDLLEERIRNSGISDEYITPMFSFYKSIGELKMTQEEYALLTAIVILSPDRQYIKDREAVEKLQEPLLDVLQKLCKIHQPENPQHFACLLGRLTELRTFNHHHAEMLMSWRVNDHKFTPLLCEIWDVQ
Structure (SMILES),luciferase reporter transactivation (concentration: 1 µM),luciferase reporter transactivation (concentration: 5 µM),luciferase reporter transactivation (concentration: 10 µM),luciferase reporter transactivation (concentration: 25 µM),luciferase reporter transactivation (concentration: 50 µM),luciferase reporter transactivation (concentration: 100 µM),luciferase reporter transactivation (concentration: 250 µM),luciferase reporter transactivation (concentration: 500 µM),luciferase reporter transactivation (concentration: 2.5 µM)
O=C(O)C(F)(F)C(F)(F)F [perfluoropropanoic acid],1.54,1.63,1.39,0.693,1.46,1.43,1.27,1.62,–
NS(=O)(=O)C(F)(F)C(F)(F)C(F)(F)C(F)(F)C(F)(F)C(F)(F)C(F)(F)C(F)(F)F [perfluorooctane sulfonamide],0.705,1.1,0.752,–,–,1.01,–,–,0.788
